Laboratory results published in ChEMBL document CHEMBL1961873, “Compounds: GSK PKIS; Assays: Nanosyn kinase panel” (2012).

Tests used:
[1] = target: T1, Aurora kinase A (Homo sapiens) (UniProt O14965); conditions: at 1 µM;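 also: values are mean percent inhibition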
T1 sequence (whole entry): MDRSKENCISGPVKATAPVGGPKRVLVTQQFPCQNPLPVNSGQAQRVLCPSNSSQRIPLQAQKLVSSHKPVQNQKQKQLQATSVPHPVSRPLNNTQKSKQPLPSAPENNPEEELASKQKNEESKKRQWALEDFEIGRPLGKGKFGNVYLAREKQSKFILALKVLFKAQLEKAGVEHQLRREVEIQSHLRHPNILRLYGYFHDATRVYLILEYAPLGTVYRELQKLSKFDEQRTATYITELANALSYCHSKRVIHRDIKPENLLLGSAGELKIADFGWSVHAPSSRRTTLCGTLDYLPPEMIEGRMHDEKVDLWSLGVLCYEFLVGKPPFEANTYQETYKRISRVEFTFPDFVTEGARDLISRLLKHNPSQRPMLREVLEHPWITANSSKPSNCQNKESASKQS

[2] = target: Aurora kinase B (Homo sapiens) (UniProt Q96GD4); conditions: at 0.1 µM
[3] = target: Aurora kinase B (Homo sapiens) (UniProt Q96GD4); conditions: at 1 µM
[4] = target: T2, Aurora kinase C (Homo sapiens) (UniProt Q9UQB9); conditions: at 0.1 µM
T2 sequence (whole entry): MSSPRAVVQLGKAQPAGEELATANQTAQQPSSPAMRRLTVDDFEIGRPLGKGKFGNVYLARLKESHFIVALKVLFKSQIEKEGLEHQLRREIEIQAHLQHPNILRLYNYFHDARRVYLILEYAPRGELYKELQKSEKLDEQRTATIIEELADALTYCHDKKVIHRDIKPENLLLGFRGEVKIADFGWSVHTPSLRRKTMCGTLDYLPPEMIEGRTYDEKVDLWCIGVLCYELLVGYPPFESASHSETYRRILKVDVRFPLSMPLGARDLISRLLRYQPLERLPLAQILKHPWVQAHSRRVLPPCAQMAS

[5] = target: T2, Aurora kinase C (Homo sapiens); conditions: at 1 µM
[6] = target: Serine/threonine-protein kinase 10 (Homo sapiens) (UniProt O94804); conditions: at 0.1 µM
[7] = target: Serine/threonine-protein kinase 10 (Homo sapiens) (UniProt O94804); conditions: at 1 µM
[8] = target: T3, Mitogen-activated protein kinase kinase kinase kinase 2 (Homo sapiens) (UniProt Q12851); conditions: at 0.1 µM
T3 sequence (whole entry): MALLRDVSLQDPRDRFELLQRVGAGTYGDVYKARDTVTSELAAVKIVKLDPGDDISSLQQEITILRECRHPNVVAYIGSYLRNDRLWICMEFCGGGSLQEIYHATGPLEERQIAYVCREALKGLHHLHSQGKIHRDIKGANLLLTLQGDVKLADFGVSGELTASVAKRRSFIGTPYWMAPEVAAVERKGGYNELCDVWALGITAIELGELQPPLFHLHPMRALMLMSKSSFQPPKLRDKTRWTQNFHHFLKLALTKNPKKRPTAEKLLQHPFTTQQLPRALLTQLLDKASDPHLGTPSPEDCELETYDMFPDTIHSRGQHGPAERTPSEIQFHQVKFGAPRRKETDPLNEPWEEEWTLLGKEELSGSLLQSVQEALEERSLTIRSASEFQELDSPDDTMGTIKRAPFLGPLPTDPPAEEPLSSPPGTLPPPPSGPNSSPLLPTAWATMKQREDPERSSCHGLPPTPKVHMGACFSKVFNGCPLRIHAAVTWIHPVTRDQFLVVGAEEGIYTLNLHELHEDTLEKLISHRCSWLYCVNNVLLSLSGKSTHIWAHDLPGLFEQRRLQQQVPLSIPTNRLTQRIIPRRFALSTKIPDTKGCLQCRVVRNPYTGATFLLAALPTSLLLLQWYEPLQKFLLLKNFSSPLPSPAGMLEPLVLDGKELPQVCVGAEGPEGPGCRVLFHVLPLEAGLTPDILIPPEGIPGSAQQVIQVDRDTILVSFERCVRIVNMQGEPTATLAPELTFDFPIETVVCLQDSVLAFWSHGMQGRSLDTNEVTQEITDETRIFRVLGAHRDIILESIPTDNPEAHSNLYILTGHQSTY

[9] = target: T3, Mitogen-activated protein kinase kinase kinase kinase 2 (Homo sapiens); conditions: at 1 µM
[10] = target: Mitogen-activated protein kinase kinase kinase kinase 4 (Homo sapiens) (UniProt O95819); conditions: at 0.1 µM
[11] = target: Mitogen-activated protein kinase kinase kinase kinase 4 (Homo sapiens) (UniProt O95819); conditions: at 1 µM
[12] = target: Dual specificity mitogen-activated protein kinase kinase 1 (Homo sapiens) (UniProt Q02750); conditions: at 0.1 µM
[13] = target: Dual specificity mitogen-activated protein kinase kinase 1 (Homo sapiens) (UniProt Q02750); conditions: at 1 µM
[14] = target: Misshapen-like kinase 1 (Homo sapiens) (UniProt Q8N4C8); conditions: at 0.1 µM
[15] = target: Misshapen-like kinase 1 (Homo sapiens) (UniProt Q8N4C8); conditions: at 1 µM
[16] = target: T4, Serine/threonine-protein kinase 4 (Homo sapiens) (UniProt Q13043); conditions: at 0.1 µM
T4 sequence (whole entry): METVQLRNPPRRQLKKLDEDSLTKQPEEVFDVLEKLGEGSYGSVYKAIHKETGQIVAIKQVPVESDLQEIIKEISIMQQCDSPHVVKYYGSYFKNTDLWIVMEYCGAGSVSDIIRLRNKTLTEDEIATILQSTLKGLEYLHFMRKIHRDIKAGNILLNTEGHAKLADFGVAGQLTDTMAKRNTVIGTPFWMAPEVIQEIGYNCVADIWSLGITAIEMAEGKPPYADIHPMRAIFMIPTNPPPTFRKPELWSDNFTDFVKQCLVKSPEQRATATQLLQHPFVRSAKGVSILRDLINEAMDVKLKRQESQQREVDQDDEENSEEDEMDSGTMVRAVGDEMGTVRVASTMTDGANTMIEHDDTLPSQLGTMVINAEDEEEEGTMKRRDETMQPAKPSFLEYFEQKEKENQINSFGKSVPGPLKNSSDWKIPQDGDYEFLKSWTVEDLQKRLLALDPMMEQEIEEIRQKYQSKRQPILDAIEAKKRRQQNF

[17] = target: T4, Serine/threonine-protein kinase 4 (Homo sapiens); conditions: at 1 µM
[18] = target: T5, Serine/threonine-protein kinase 3 (Homo sapiens) (UniProt Q13188); conditions: at 0.1 µM
T5 sequence (whole entry): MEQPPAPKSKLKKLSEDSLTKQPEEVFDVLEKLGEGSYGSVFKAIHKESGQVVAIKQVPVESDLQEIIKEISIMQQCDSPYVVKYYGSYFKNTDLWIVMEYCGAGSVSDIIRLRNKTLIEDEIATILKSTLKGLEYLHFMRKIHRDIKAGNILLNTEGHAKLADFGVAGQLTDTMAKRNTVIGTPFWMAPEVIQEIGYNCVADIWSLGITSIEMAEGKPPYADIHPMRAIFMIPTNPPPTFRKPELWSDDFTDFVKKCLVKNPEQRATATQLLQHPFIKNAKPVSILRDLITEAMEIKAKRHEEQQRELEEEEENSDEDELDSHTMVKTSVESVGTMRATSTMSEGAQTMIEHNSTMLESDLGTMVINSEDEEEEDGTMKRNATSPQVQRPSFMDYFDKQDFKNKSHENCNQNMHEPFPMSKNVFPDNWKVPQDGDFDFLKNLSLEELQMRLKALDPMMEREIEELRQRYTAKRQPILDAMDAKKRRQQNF

[19] = target: T5, Serine/threonine-protein kinase 3 (Homo sapiens); conditions: at 1 µM
[20] = target: Serine/threonine-protein kinase 26 (Homo sapiens) (UniProt Q9P289); conditions: at 0.1 µM
Serine/threonine-protein kinase 26 (Homo sapiens), sequence (Q9P289 2-416 limits assumed): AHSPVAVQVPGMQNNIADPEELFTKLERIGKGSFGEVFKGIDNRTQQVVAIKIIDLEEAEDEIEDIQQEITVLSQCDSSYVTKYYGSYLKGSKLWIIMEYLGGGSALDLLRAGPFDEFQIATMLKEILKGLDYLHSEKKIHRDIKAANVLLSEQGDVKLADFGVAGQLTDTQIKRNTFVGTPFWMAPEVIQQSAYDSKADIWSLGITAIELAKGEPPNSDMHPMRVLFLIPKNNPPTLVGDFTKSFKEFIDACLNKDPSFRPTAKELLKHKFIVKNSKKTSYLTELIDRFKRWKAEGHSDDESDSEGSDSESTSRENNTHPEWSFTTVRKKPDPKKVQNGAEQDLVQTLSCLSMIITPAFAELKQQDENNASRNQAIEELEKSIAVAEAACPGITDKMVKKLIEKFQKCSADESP

Misshapen-like kinase 1 (Homo sapiens), sequence (Q8N4C8 whole entry, looked up): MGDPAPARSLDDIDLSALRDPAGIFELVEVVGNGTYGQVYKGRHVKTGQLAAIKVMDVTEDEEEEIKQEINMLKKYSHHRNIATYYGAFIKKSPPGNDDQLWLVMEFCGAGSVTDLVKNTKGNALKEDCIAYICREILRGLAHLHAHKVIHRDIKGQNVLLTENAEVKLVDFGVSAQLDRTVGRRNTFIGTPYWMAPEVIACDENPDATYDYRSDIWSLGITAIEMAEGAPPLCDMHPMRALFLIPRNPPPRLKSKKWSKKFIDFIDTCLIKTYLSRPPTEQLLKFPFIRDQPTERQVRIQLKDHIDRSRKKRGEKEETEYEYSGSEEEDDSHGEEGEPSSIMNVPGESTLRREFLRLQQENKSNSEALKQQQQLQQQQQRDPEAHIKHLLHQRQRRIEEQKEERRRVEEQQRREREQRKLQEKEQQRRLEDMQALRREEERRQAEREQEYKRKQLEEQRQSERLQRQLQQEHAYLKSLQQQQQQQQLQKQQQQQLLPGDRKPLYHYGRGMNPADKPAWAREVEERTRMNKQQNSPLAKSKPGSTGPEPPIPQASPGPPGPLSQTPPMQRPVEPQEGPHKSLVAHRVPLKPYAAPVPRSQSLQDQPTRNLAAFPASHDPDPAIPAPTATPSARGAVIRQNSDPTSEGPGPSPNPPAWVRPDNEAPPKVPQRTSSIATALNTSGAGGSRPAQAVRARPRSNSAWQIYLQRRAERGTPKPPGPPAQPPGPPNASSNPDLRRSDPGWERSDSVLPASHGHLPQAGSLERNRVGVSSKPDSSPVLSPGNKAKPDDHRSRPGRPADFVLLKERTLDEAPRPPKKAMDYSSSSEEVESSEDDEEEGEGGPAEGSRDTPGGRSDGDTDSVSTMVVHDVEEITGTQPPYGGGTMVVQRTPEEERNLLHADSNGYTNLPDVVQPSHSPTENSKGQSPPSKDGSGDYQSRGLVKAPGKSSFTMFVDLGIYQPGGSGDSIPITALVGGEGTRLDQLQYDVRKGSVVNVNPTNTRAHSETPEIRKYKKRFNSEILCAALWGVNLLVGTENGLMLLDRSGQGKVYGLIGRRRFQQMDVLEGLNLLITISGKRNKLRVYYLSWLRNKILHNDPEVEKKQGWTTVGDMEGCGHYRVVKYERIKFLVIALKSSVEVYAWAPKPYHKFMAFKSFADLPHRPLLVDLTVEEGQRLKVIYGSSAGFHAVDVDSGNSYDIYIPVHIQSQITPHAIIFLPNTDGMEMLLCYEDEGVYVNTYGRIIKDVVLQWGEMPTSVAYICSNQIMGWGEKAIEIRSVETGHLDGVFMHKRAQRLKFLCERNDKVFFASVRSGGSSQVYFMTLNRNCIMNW
Serine/threonine-protein kinase 10 (Homo sapiens), sequence (O94804 whole entry, looked up): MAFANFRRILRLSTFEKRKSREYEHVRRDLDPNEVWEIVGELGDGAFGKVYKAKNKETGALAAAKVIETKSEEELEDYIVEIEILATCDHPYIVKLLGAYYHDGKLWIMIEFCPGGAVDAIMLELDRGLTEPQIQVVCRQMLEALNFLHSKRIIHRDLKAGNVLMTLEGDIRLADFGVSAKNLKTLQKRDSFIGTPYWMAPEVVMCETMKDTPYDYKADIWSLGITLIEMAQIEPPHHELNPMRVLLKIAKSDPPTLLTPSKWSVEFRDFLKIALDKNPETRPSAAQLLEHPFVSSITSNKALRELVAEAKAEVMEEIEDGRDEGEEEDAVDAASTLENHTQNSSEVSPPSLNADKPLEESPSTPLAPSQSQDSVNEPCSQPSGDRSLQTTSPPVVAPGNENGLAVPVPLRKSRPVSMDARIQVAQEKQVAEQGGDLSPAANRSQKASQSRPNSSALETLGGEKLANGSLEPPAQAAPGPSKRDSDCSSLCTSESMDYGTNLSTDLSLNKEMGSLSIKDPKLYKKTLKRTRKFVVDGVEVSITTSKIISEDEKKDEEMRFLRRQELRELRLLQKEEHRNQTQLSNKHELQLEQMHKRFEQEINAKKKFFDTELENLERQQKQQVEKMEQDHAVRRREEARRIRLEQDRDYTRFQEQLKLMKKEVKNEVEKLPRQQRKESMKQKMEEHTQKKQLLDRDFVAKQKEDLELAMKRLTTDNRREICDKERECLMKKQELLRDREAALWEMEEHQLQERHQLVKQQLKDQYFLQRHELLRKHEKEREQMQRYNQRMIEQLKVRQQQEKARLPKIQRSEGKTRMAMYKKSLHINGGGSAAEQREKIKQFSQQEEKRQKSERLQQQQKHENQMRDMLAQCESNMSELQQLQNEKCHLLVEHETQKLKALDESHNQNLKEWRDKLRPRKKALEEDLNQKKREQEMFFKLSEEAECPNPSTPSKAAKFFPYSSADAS
Dual specificity mitogen-activated protein kinase kinase 1 (Homo sapiens), sequence (Q02750 whole entry): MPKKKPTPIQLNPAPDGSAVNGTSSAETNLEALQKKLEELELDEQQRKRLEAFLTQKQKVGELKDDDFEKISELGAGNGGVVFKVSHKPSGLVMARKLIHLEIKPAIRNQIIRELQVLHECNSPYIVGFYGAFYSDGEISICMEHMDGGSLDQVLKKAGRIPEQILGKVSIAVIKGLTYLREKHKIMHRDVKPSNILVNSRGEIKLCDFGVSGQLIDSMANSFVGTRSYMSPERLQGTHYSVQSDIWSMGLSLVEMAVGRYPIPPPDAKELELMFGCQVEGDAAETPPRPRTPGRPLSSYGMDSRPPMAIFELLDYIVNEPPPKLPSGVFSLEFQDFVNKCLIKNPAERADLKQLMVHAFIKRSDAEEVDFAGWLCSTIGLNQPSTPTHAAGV
Mitogen-activated protein kinase kinase kinase kinase 4 (Homo sapiens), sequence (O95819 2-1239 limits assumed): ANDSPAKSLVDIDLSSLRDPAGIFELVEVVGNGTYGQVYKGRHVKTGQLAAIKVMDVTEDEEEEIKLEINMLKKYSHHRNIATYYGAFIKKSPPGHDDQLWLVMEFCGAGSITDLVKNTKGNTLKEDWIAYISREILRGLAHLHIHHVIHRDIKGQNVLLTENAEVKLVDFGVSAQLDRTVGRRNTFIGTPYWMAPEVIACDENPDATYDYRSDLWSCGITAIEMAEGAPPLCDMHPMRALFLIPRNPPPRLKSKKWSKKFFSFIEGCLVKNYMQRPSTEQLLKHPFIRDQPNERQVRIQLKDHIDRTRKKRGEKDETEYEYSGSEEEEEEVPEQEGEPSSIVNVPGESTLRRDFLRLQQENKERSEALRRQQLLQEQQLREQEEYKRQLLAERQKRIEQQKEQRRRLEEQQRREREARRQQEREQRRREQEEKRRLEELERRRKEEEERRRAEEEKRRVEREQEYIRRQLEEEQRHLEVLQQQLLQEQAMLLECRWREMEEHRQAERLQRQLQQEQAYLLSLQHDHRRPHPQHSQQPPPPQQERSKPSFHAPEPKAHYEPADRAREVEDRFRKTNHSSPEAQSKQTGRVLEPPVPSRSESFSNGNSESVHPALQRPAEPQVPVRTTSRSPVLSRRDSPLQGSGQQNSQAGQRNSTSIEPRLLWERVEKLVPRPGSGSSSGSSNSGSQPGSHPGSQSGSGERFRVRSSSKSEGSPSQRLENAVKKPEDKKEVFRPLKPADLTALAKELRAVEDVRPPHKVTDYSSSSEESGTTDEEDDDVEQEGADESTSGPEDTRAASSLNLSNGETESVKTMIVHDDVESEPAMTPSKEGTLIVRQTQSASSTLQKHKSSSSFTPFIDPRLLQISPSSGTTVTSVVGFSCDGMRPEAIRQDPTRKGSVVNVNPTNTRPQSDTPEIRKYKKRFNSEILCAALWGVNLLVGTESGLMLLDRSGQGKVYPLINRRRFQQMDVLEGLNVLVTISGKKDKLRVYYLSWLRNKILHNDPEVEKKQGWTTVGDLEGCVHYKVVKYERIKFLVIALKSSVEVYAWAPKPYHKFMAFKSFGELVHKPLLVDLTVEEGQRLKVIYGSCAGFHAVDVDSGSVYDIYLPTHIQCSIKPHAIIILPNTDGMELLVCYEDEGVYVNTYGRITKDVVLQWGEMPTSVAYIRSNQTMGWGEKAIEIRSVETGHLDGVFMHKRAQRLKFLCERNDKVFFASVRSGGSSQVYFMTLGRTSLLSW
Aurora kinase B (Homo sapiens), sequence (Q96GD4 whole entry): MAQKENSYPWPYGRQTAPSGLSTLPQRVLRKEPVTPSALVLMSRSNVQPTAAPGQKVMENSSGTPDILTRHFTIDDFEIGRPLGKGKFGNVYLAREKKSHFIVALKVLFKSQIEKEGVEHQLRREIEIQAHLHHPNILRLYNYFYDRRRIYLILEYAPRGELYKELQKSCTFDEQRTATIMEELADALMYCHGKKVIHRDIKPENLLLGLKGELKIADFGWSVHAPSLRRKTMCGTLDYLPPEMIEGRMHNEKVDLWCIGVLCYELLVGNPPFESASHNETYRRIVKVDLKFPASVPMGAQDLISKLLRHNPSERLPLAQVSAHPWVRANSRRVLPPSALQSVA

SMILES | inhibition [1] | inhibition [2] | inhibition [3] | inhibition [4] | inhibition [5] | inhibition [6] | inhibition [7] | inhibition [8] | inhibition [9] | inhibition [10] | inhibition [11] | inhibition [12] | inhibition [13] | inhibition [14] | inhibition [15] | inhibition [16] | inhibition [17] | inhibition [18] | inhibition [19] | inhibition [20]
COC(=O)Nc1nc2cc(Oc3ccc(NC(=O)Nc4ccccc4)cc3)ccc2[nH]1 | 3.53% | 11.9% | 24.9% | 28.9% | 42.6% | 9.63% | 14.7% | 1.5% | 0.87% | 3.39% | 12.9% | 3.88% | 2.45% | 5.15% | 11.3% | 3.7% | 4.62% | 5.39% | 6.48% | -0.23%
Cc1cc(O)cc(C)c1/C=C/c1cncc(C(N)=O)c1 | 11.7% | 2.21% | 7.09% | 8.73% | 1.85% | 4.97% | 20.2% | 2.32% | 8.96% | 4.83% | 13.9% | 2.17% | 3.39% | 4.8% | 7.34% | 2.44% | 7.28% | 2.17% | 4.31% | -0.63%
CS(=O)(=O)CCNCc1ccc(-c2ccc3ncnc(Nc4ccc(OCc5ccccc5)cc4)c3c2)o1 | 7.7% | 4.74% | 10% | 2.17% | 7.65% | 5.66% | 7.82% | 0.28% | 1.58% | 3.5% | 6.76% | 2.75% | 2.72% | 5.38% | 5.67% | 3.24% | 3.52% | 5.36% | 3.74% | 0.02%
NS(=O)(=O)c1cccc(N/C=C2\C(=O)Nc3ccccc32)c1 | 47.6% | 6.68% | 40.5% | 7.7% | 76.7% | 4.31% | 9.72% | 4.14% | 28.9% | 23.3% | 78.2% | 4.87% | 5.35% | 18.4% | 70.2% | 7.24% | 26.1% | 5.78% | 21.2% | -1.63%
